In the first experiment the test system is PPARg DBDmut:RXRa IVT, anti-PPARg (DBD mutation: PPARg1 K132A/R137A, NR concentration 270 nM, RXRa partner concentration 90 nM). The experiment can be described thus: PBM binding z-score (relative to random genomic background probes); higher = stronger binding; sequences stand for … in GC…GCGATTGACAGCGTAGAATGAAGG
In outline:
(§1)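 Binding z-scores were set against random background probes. The data came from custom Agilent 4×180K protein-binding microarrays carrying double-stranded probes with 34-nt variable regions, incubated 1 h with ligand-free nuclear receptor dimers. Partner-specific antibodies detected binding, and scanned fluorescence was regression-normalized.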
As to TCTTGTAGATTAGCAGGTTAAGAAAGCTGGCCAA, the PBM binding z-score was -0.369.

For CGAACTAGGTCAGAACAGGACAGTGAAGGATGAT, the PBM binding z-score worked out at 1.26.

For CCTACTGGCCCAAAGGTCATTGATTCCAATGCTC, the PBM binding z-score was -0.204.

Turning to CGAACCAGGGCATGAGTTGATAGCAAATGCCGAT, the PBM binding z-score was -0.69.

TTCCCAAGGTGAAAGGTCGTTGATGCACGCCTTG had a PBM binding z-score of 0.3.

The sequence CCTGCTACGTCATGGTCAGCTAATCTACAGTATG returned a PBM binding z-score of 0.222.

Sequence TCGAGTAGGTTACCAATGAGGCATTCAGCTTTCT registered a PBM binding z-score of 0.0818.

AGTCAAAGTTCATCTAGGTAACGTACGATATGCT: the PBM binding z-score is 1.4.

In the case of TCTAGGTGGTCACGGAGGTCACACACGACGGGTA, the PBM binding z-score was found to be 0.705.

Turning to ACTAGCAGGCCAAGGGTCACCCAAGATTAGTCCG, the PBM binding z-score came out at 0.826.

For GATACAGTGTCAGCTAGAGGCCAGAGTATGGAAA, the PBM binding z-score amounted to 0.343.

CCTTCTGGGCCATCAGGTCATTGATATCAACGTT yielded a PBM binding z-score of 0.4.

For TCTTGTAGATAAACAGGAGGTTAAGAAAGATCGA, the PBM binding z-score worked out at 0.991.

Sequence CCTACTGGGCCAAGGGTCATTGATTCCAATGCTC came in with a PBM binding z-score of 0.63.

On to GCTTGGAGATCAAGGTTAAGAAAGACTAAGCTAA, for which the PBM binding z-score is -0.0376.

The sequence ATCTCTAGGTAAGACTCAGTTCAGCGAAGAACGC had a PBM binding z-score of 0.389.

Take TCTAGTTTGTCACGGAGGTCACACACGACGGGTA: the PBM binding z-score turned out to be 0.895.

In the case of TCTGGTAGATCAAGCAGGTTAAGAAAGCCTGAGT, the PBM binding z-score was -0.408.

In the case of TTACCAAGGTGAGCTGAGGCCGTTGATCCAACTC, the PBM binding z-score is -0.955.

On to TCTTGTAGCTCAATAGAGGTTAAGAAAGTGCGCT, for which the PBM binding z-score was determined as 0.592.

The sequence ATCTCTAGGGAACCAAGTTCAGTGAATGCCGAAC yielded a PBM binding z-score of 0.0886.

Turning to TCTATTAGTTGAAGGACAACCGACGAGTCCGTTT, the PBM binding z-score was found to be 0.961.

In the case of ACTAGCAGGCCAAGTTGGGGTCACTCAAACAAAG, the PBM binding z-score was -0.0232.

Take TTACCAATGTGAGCTGAGGTCGTTGATCCAACTC: the PBM binding z-score was 0.679.

TCATATAGGTAATACAGGTGAAAATCGGCATCTA: the PBM binding z-score was 1.52.

Sequence TCTGCTAGGTCTGTTGGTCAGCTAACGAGCTGCC came in with a PBM binding z-score of 0.17.

Take TCTAGTTGGTCACGGAGGTCAAACACGACGGGTA: the PBM binding z-score came to 0.658.

Turning to TCATTTAGGTAAAAGGTGAAAGTCGGTGTGGTAA, the PBM binding z-score worked out at 0.936.

In the case of CGTCCAAGGTCAGAGAGGGCAGTGAATGCCGAGT, the PBM binding z-score was -0.519.

Take AATACAGGGTCACTAGGCCAGACTAGGTACGAAT: the PBM binding z-score came out at 3.19.

As to ACTTACGGGCCAACGAGGTTATAGCACGCGTATA, the PBM binding z-score turned out to be 0.118.

With CACCCTAGGTCAGGGCCAGTATAGGAGGAACGTT, the PBM binding z-score was -0.28.

Take CGAACTAGGTCGTTGACAGGACAGTGAATAGTAA: the PBM binding z-score was 0.86.

Take TCGAGTAGGTTACCAAAGGGGCATTCAGCTTTCT: the PBM binding z-score is 0.155.

On to TCTTGTAGACCAGCAGGTTAAGAAAGCTGGCCAA, for which the PBM binding z-score was -1.37.

CCTATTAGTTGACCATAAGGGCAGCCGAAGCTCG: the PBM binding z-score is -0.234.

Sequence CATACATGGTCAGCTAGGCCAGAGTAGGGACGGC displayed a PBM binding z-score of 0.136.

TCTTGTAGATCAATAGAGTTTAAGAAAGTGCGCT came in with a PBM binding z-score of 0.851.

Consider AGAATGAGGTTATACGTAGATAAGGGAAGAAAGT, for which the PBM binding z-score worked out at 1.07.

The next experiment relates to PPARg DBDmut IVT, anti-PPARg (DBD mutation: PPARg1 K132A/R137A, NR concentration 270 nM). The description is as above. In outline:
as §1
For the sequence TCTTGTAGATTAGCAGGTTAAGAAAGCTGGCCAA, the PBM binding z-score was -0.0447.

As to CGAACTAGGTCAGAACAGGACAGTGAAGGATGAT, the PBM binding z-score amounted to 0.744.

Take CCTACTGGCCCAAAGGTCATTGATTCCAATGCTC: the PBM binding z-score was -0.16.

For the sequence CGAACCAGGGCATGAGTTGATAGCAAATGCCGAT, the PBM binding z-score was 0.106.

Consider TTCCCAAGGTGAAAGGTCGTTGATGCACGCCTTG, for which the PBM binding z-score is -0.0355.

On to CCTGCTACGTCATGGTCAGCTAATCTACAGTATG, for which the PBM binding z-score was -0.835.

Take TCGAGTAGGTTACCAATGAGGCATTCAGCTTTCT: the PBM binding z-score was -0.605.

The sequence AGTCAAAGTTCATCTAGGTAACGTACGATATGCT returned a PBM binding z-score of 2.09.

For TCTAGGTGGTCACGGAGGTCACACACGACGGGTA, the PBM binding z-score is 0.508.

Take ACTAGCAGGCCAAGGGTCACCCAAGATTAGTCCG: the PBM binding z-score was -0.393.

Turning to GATACAGTGTCAGCTAGAGGCCAGAGTATGGAAA, the PBM binding z-score was -0.259.

CCTTCTGGGCCATCAGGTCATTGATATCAACGTT yielded a PBM binding z-score of 0.236.

TCTTGTAGATAAACAGGAGGTTAAGAAAGATCGA yielded a PBM binding z-score of 1.09.

As for CCTACTGGGCCAAGGGTCATTGATTCCAATGCTC, the PBM binding z-score is -0.667.

Regarding GCTTGGAGATCAAGGTTAAGAAAGACTAAGCTAA, the PBM binding z-score was -0.611.

ATCTCTAGGTAAGACTCAGTTCAGCGAAGAACGC returned a PBM binding z-score of 0.673.

Take TCTAGTTTGTCACGGAGGTCACACACGACGGGTA: the PBM binding z-score turned out to be 1.64.

For the sequence TCTGGTAGATCAAGCAGGTTAAGAAAGCCTGAGT, the PBM binding z-score is -0.683.

Regarding TTACCAAGGTGAGCTGAGGCCGTTGATCCAACTC, the PBM binding z-score was -0.387.

TCTTGTAGCTCAATAGAGGTTAAGAAAGTGCGCT came in with a PBM binding z-score of 0.551.

Sequence ATCTCTAGGGAACCAAGTTCAGTGAATGCCGAAC gave a PBM binding z-score of 0.863.

As to TCTATTAGTTGAAGGACAACCGACGAGTCCGTTT, the PBM binding z-score worked out at 1.19.

For ACTAGCAGGCCAAGTTGGGGTCACTCAAACAAAG, the PBM binding z-score was -0.538.

As for TTACCAATGTGAGCTGAGGTCGTTGATCCAACTC, the PBM binding z-score was -0.281.

In turn, TCATATAGGTAATACAGGTGAAAATCGGCATCTA showed a PBM binding z-score of 1.47.

TCTGCTAGGTCTGTTGGTCAGCTAACGAGCTGCC yielded a PBM binding z-score of 0.0841.

Sequence TCTAGTTGGTCACGGAGGTCAAACACGACGGGTA registered a PBM binding z-score of 0.77.

TCATTTAGGTAAAAGGTGAAAGTCGGTGTGGTAA came in with a PBM binding z-score of 1.44.

CGTCCAAGGTCAGAGAGGGCAGTGAATGCCGAGT: the PBM binding z-score is -0.66.

For AATACAGGGTCACTAGGCCAGACTAGGTACGAAT, the PBM binding z-score amounted to 1.09.

ACTTACGGGCCAACGAGGTTATAGCACGCGTATA displayed a PBM binding z-score of 0.119.

For CACCCTAGGTCAGGGCCAGTATAGGAGGAACGTT, the PBM binding z-score is -0.553.

In turn, CGAACTAGGTCGTTGACAGGACAGTGAATAGTAA gave a PBM binding z-score of 0.354.

Take TCGAGTAGGTTACCAAAGGGGCATTCAGCTTTCT: the PBM binding z-score stood at 0.119.

As for TCTTGTAGACCAGCAGGTTAAGAAAGCTGGCCAA, the PBM binding z-score was -0.977.

Regarding CCTATTAGTTGACCATAAGGGCAGCCGAAGCTCG, the PBM binding z-score is -0.298.

On to CATACATGGTCAGCTAGGCCAGAGTAGGGACGGC, for which the PBM binding z-score was -0.418.

Sequence TCTTGTAGATCAATAGAGTTTAAGAAAGTGCGCT had a PBM binding z-score of 0.852.

Consider AGAATGAGGTTATACGTAGATAAGGGAAGAAAGT, for which the PBM binding z-score was 1.1.

Source of the values: the supplement of paper PMC6555819.
